# According to PubChem BioAssay:
# A number with no mark means an inactive call. For part of these data: Entries with a potency or affinity are not part of this list. Active and inactive are the calls of the source. Unless noted, the rule behind the calls is not given here.
# What was measured:
# [1] = antimalarial activity against Dd2 strain (AID 2302;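 active = growth inhibition above 50% at the single 2 µM test dose, taken to imply half-maximal potency below 2 µM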;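 note: 0% = DMSO untreated growth and 100% = chloroquine plus artemisinin killed control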); settings: P. falciparum Dd2 in RBCs, LDH growth readout, 72 h; at 2 µM; stronger effect = higher value
# [2] = HepG2 cytotoxicity, primary screen, cytotoxicity control for P. falciparum antimalarial project, cell-based, ATP luminescence (AID 2303;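 active = inhibition above 50%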;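 note: 0% = DMSO wells and 100% = digitonin-killed cells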); settings: HepG2 viability, 24-48 h, at 10 µM, stronger effect = higher value
# [3] = molecular target: L-lactate dehydrogenase (Plasmodium falciparum (isolate CDC / Honduras)) (UniProt Q27743); test: PfLDH activity inhibition – cell lysate, 3D7 strain, counter-screen for P. falciparum growth inhibition project (AID 2304);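 note: 0% = vehicle and 100% = reference inhibitor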; settings: P. falciparum 3D7 crude extract, LDH APAD/NBT absorbance; at 2 µM; stronger effect = higher value
# [4] = inhibition of 3D7 malaria parasite growth – strain 3D7 (AID 2306);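 note: 0% = DMSO wells and 100% = chloroquine plus artemisinin control wells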; settings: P. falciparum 3D7 erythrocytic growth, LDH absorbance, 72 h; at 2 µM; stronger effect = higher value
# [5] = molecular target: Calcium-dependent protein kinase 1 (Plasmodium falciparum (isolate 3D7)) (UniProt P62344); test: PfCDPK1 kinase inhibitors, biochemical, TCAMS library (AID 1159585; cut-off not given, nearly all actives have IC50 up to about 0.98 µM;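 note: inhibitors leave more ATP so luminescence rises with inhibition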); settings: recombinant PfCDPK1, Kinase-Glo ATP depletion luminescence
# [6] = molecular target: Plasmodium falciparum protein kinase 6 (PK6, PF3D7_1337100) (UniProt Q8IDW1); test: PfPK6 kinase inhibitors, biochemical, TCAMS library (AID 1159586); settings: recombinant PfPK6, Kinase-Glo ATP depletion luminescence
# [7] = molecular target: Protein kinase 7 (PK7), Plasmodium falciparum 3D7 (PF3D7_0213400) (UniProt Q7YTF7); test: inhibition of Plasmodium PK7 catalytic activity – biochemical, TCAMS antimalarial set, Kinase-Glo luminescence (AID 1159587); settings: recombinant PfPK7, Kinase-Glo ATP depletion luminescence
# [8] = molecular target: Calcium-dependent protein kinase 4 (Plasmodium falciparum (isolate 3D7)) (UniProt Q8IBS5); test: PfCDPK4 kinase inhibitors, biochemical, TCAMS library (AID 1159588; cut-off not given, nearly all actives have IC50 up to about 0.91 µM); settings: recombinant PfCDPK4, Kinase-Glo ATP depletion luminescence
# Sequence of Calcium-dependent protein kinase 4 (Plasmodium falciparum (isolate 3D7)) (Q8IBS5 whole entry, looked up): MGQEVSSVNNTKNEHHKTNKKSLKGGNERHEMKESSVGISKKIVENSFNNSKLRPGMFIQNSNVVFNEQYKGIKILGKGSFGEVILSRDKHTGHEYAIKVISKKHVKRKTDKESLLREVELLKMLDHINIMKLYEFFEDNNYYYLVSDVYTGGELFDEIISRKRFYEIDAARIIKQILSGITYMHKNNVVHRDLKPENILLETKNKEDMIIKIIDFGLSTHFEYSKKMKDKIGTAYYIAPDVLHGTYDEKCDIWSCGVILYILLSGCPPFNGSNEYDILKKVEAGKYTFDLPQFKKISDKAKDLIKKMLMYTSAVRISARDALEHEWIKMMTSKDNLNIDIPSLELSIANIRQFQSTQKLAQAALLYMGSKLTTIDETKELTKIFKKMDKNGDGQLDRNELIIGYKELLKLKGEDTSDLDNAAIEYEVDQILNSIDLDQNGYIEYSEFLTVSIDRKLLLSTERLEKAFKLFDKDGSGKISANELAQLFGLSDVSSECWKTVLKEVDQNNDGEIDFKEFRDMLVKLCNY
# Sequence of Protein kinase 7 (PK7), Plasmodium falciparum 3D7 (PF3D7_0213400) (Q7YTF7 1-343): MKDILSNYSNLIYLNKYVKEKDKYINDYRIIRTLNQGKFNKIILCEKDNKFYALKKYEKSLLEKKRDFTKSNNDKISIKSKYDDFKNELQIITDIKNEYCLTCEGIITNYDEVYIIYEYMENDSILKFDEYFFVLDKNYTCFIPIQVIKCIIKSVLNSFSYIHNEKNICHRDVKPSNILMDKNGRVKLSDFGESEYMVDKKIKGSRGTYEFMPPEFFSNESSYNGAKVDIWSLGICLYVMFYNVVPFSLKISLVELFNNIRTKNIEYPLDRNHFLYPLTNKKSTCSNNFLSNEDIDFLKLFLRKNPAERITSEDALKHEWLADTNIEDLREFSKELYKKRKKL
# Sequence of L-lactate dehydrogenase (Plasmodium falciparum (isolate CDC / Honduras)) (Q27743 whole entry, looked up): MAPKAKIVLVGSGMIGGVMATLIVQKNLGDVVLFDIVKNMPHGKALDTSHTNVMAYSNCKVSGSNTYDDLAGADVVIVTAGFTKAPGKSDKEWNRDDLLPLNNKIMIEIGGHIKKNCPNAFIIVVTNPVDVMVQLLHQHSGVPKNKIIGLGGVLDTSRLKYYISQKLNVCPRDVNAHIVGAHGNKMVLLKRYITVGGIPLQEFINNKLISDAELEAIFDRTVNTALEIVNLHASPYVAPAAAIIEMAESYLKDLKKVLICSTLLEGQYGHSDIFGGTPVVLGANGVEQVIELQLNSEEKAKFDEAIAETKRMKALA
# Sequence of Calcium-dependent protein kinase 1 (Plasmodium falciparum (isolate 3D7)) (P62344 whole entry, looked up): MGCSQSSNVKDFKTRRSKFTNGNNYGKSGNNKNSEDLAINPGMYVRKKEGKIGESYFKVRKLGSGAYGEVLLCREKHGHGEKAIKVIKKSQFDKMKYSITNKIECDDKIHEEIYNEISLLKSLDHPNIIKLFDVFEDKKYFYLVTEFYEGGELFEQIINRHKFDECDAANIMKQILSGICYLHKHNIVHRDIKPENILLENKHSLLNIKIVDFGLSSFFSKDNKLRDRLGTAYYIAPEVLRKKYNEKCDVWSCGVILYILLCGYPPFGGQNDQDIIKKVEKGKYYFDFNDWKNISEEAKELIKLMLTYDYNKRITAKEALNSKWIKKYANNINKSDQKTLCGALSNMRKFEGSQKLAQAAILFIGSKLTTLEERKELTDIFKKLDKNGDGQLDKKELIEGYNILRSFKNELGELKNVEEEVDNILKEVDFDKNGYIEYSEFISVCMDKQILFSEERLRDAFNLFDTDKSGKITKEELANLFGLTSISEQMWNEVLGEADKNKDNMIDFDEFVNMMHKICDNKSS
# Sequence of Plasmodium falciparum protein kinase 6 (PK6, PF3D7_1337100) (Q8IDW1 1-305): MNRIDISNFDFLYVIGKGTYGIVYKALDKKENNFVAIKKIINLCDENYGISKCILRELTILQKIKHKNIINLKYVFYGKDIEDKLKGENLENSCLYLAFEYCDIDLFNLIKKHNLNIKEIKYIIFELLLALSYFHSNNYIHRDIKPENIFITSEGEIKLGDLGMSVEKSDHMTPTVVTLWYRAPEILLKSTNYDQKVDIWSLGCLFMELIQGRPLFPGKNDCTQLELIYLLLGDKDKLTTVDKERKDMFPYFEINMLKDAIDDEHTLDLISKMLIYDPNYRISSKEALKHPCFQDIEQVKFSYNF
Structure (SMILES),growth inhibition [1],inhibition [2],inhibition [3] [%],growth inhibition [4],outcome [5],outcome [6],outcome [7],outcome [8]
O=C(CN1CCN(C(=O)c2ccco2)CC1)Nc1ccc(Br)cc1Cl,79% (active),10%,-6,88% (active),inactive,inactive,inactive,inactive
Cc1cc2ncn(-c3nccc(NCc4ccc(F)cc4)n3)c2cc1C,83% (active),10%,-2,98% (active),inactive,inactive,inactive,inactive
O=C(Nc1ccc2c(c1)CCNCC2)Nc1ccc2ccccc2c1,23%,-6%,-1,84% (active),inactive,inactive,inactive,inactive
CCOc1cc(Cl)c(C(C)NC(=O)c2ccccc2)cc1OCC (configuration not stated),49%,-3%,-1,91% (active),inactive,inactive,inactive,inactive
CCNc1cc(C(=O)N[C@@H](Cc2ccccc2)[C@H](O)CNC2C3CC4CC(C3)CC2C4)cc(N2CCCCS2(=O)=O)c1 (some centres not stated),96% (active),-2%,6,97% (active),inactive,inactive,inactive,inactive
CC(=O)N1Cc2ccccc2C1=O,-1%,10%,-4,97% (active),inactive,inactive,inactive,inactive
O=C(NCCN1CCCC1)c1ccc(-c2ccc(-c3nc4ccccc4[nH]3)s2)cc1,3%,22%,-2,92% (active),inactive,inactive,inactive,inactive
O=C(Cc1ccccc1)NC1CCN(c2ccnc3cc(Cl)ccc23)C1 (configuration not stated),78% (active),6%,-6,101% (active),inactive,inactive,inactive,inactive
CCOC(=O)c1[nH]c2ccc(F)cc2c1NC(=O)CN1CCN(c2cccc(C(F)(F)F)c2)CC1,90% (active),12%,-2,96% (active),inactive,inactive,inactive,inactive
O=C(/C=C/c1ccc(Cl)c(Cl)c1)N1CCC(CCN2CCC(c3nc4ccc(O)cc4[nH]3)CC2)CC1,60% (active),42%,4,100% (active),inactive,inactive,inactive,inactive
CN(C)c1ccc(C=Cc2ccc3ccccc3n2)c(Cl)c1,95% (active),59% (active),1,94% (active),inactive,inactive,inactive,inactive
CCCCCCNC(=O)c1nn(CCN2CCC(N3CCCC3)CC2)cc1-c1ccc(Cl)c(Cl)c1,33%,31%,-2,101% (active),inactive,inactive,inactive,inactive
CC(C)C[C@@H](NC(=O)NC1CCC(CCN2[C@@H]3CC[C@H]2CC(OC(=O)C(CO)c2ccccc2)C3)CC1)C(O)(c1ccccc1)c1ccccc1 (some centres not stated),71% (active),21%,-6,95% (active),inactive,inactive,inactive,inactive
COc1ccc2nc(C)cc(NN=Cc3ccccc3F)c2c1,100% (active),3%,-4,100% (active),inactive,inactive,inactive,inactive
CC1(C)CN(CCC2CCC(NC(=O)/C=C/c3ccc(F)cc3F)CC2)Cc2ccc(C#N)cc21 (configuration not stated),77% (active),39%,-6,88% (active),inactive,inactive,inactive,inactive
O=C(N[C@H]1CCN(CCc2ccc(O[C@H]3CCNC3)c(Br)c2)C1)c1ccc(Cl)c(Cl)c1,0%,28%,-4,100% (active),inactive,inactive,inactive,inactive
CCN(CC)CCCC(C)Nc1c(-c2ccc(C)cc2)cnc2ccccc12 (configuration not stated),65% (active),8%,1,85% (active),inactive,inactive,inactive,inactive
C=CCn1c(Sc2ccc(C#N)c([N+](=O)[O-])c2)nnc1-c1cc(OC)cc(OC)c1,84% (active),12%,0,96% (active),inactive,inactive,inactive,inactive
CCN1CCC(N(Cc2ccc(-c3ccc(Cl)cc3)cc2)C(=O)Cn2c(CCc3cccc(F)c3F)cc(=O)c3ccccc32)CC1,95% (active),100% (active),-7,99% (active),inactive,inactive,inactive,inactive
COc1ccc2nccc(NCC3(O)CCN(CCc4ccc5c(c4)OCCO5)CC3)c2n1,87% (active),35%,3,100% (active),inactive,inactive,inactive,inactive

Structure (SMILES),growth inhibition [1],inhibition [2],inhibition [3] [%],growth inhibition [4],outcome [5],outcome [6],outcome [7],outcome [8]
COc1ccc2nccc([C@@H](O)CN3CCC(c4cc(-c5ccc(Cl)cc5)n[nH]4)CC3)c2n1,56% (active),43%,0,97% (active),inactive,inactive,inactive,inactive
Cc1ccc(CN(Cc2ccc(C(=O)N(C)C)cc2)Cc2ccc3c(c2)OCCO3)cc1C,87% (active),10%,0,91% (active),inactive,inactive,inactive,inactive
Oc1cccc(CCNCCCCCCNCCc2ccc(Cl)cc2)c1,-3%,23%,-1,96% (active),inactive,inactive,inactive,inactive
CN1CCC(NCc2cccc(-c3ccc(S(=O)(=O)NCCN4CCCC4)s3)c2)CC1,1%,10%,-5,91% (active),inactive,inactive,inactive,inactive
O=C(Nc1cccc(C(F)(F)F)c1)Nc1nc2ccc([N+](=O)[O-])cc2s1,76% (active),81% (active),0,102% (active),inactive,inactive,inactive,inactive
COc1ccc(-n2ccnc2)cc1CNC1CCN(CC2Cn3c(=O)ccc4ccc(F)c2c43)CC1 (configuration not stated),18%,25%,-1,99% (active),inactive,inactive,inactive,inactive
CC(=O)Nc1ccc(Nc2c3ccccc3nc3ccccc23)cc1,62% (active),41%,3,89% (active),inactive,inactive,inactive,inactive
CN1CCN(c2ccc(Nc3nc(N)c4ccn(C5CCC5)c4n3)cc2)CC1,47%,-3%,2,93% (active),inactive,inactive,inactive,inactive
CCNC(=O)Nc1cccc(-c2cccc(-c3nc4c(C)cccc4[nH]3)c2)c1,31%,7%,4,85% (active),inactive,inactive,inactive,inactive
O=C(NCc1ccc(F)cc1)Nc1cccc(-c2ccc(-c3nc4ccc(F)cc4[nH]3)cc2)c1,96% (active),7%,-3,101% (active),inactive,inactive,inactive,inactive
CCCCCCCCNCc1c(O)ccc2ccccc12,94% (active),-11%,0,99% (active),inactive,inactive,inactive,inactive
O=C(Nc1ccc(Br)c(Cl)c1)c1cc([N+](=O)[O-])cc2cn[nH]c12,63% (active),49%,-1,99% (active),inactive,inactive,inactive,inactive
CCc1c[nH]c2c(N3CCCC3=O)cc(C(=O)N[C@@H](Cc3ccccc3)[C@H](O)CNC(C)(C)CCCC(C)C)cc12,97% (active),22%,1,96% (active),inactive,inactive,inactive,inactive
Oc1ccccc1CN1CCCC(COC(c2ccc(F)cc2)c2ccc(F)cc2)C1 (configuration not stated),98% (active),19%,1,97% (active),inactive,inactive,inactive,inactive
O=S(=O)(NCCN1CCCC1)c1ccc(-c2ccc(CNCc3ccsc3)cc2)s1,40%,31%,7,99% (active),inactive,inactive,inactive,inactive
CCn1cnc2c(N3CCCCS3(=O)=O)cc(C(=O)N[C@@H](Cc3ccccc3)[C@H](O)CNC3CCOCC3)cc21,87% (active),7%,6,99% (active),inactive,inactive,inactive,inactive
COc1ccc2ncc(F)c(CCN3CCC(NCc4cc(F)c5c(c4)OCCO5)CC3)c2n1,67% (active),15%,-5,100% (active),inactive,inactive,inactive,inactive
COc1ccccc1C1CC(c2ccccc2)=NN1C(=O)c1ccco1 (configuration not stated),95% (active),12%,-2,97% (active),inactive,inactive,inactive,inactive
CN(C)C=Nc1ccc(OCCCCCCOc2ccc(N=CN(C)C)cc2)cc1,94% (active),26%,6,101% (active),inactive,inactive,inactive,inactive
